According to PubChem BioAssay (Tox21):
Unmarked numbers belong to inactive results. A call without a number means that no potency is given here. The source made the active and inactive calls. Calls follow the shape of the dose curve; as a rule, active = well fitted curve in the direction sought with a large enough effect in the repeat runs; inconclusive = weak or mixed curves; inactive = flat fitted curve, though single readings scatter.

Test: qHTS assay to test for compound auto fluorescence at 535 nm (green) in HepG2 cell free culture (AID 720686)
Settings: Cell-free medium, green autofluorescence 485/535 nm; series mostly up to 91.3 µM
Text: U.S. Tox21 Program National Center for Advancing Translational Sciences [NCATS] NIH Chemical Genomics Center [NCGC] U.S. Environmental Protection Agency [EPA] National Institutes of Environmental Health Sciences [NIEHS] National Toxicology Program [NTP] U.S. Food and Drug Administration [FDA] Tox21 Assay Overview: Compound auto fluorescence often interferes with screening of the compound library against various biological targets and signaling pathways. Some of these compounds may have fluorophoric properties. Such properties may interfere with the assay outputs resulting in false positives and/or negatives. To decrease such complications and ensure the compound activities are relevant in terms of biological response, the Tox21 10K compound library was screened for auto fluorescence. From the fluorophores used as reporter signals in our screening assays, the auto fluorescence equivalencies of compounds against three fluorophores have been evaluated: Triamterene, Fluorescein and Rose Bengal sodium for blue, green and red fluorescence, respectively. The fluorescence intensities were measured using Excitation/Emission wavelengths at 405/460nm, 485/535nm and 540/590nm for blue, green and red labels, respectively. This assay includes the green fluorescence data.
Tox21 Assay Protocol Summary: 5 uL of culture medium (MEM containing 10% FBS) per well was dispensed into black wall/clear bottom 1536-well plates using a Multidrop Combi Dispenser (ThermoFisher Scientific, Waltham, MA). After 23 nL compound or DMSO vehicle was transferred into assay plate by a pintool work station (Kalypsys, San Diego, CA), fluorescence intensities in the assay plates were measured by an Envision (PerkinElmer, Shelton, CT) plate reader using three labels for measuring blue, green and red fluorescence at […] 460, 535 and 590nm respectively.

Row | Structure (SMILES) | Potency | fluorescence, % of fluorescein control
1 | Oc1ccc(C2(c3ccc(O)cc3)CC3CC2C2CCCC32)cc1 (stereo not given) | inactive | 
2 | Nc1c2ccccc2nc2ccccc12 | inactive | 
3 | CCN(CC)CCNC(=O)c1c(C)[nH]c(/C=C2\C(=O)Nc3ccc(F)cc32)c1C | inactive | 
4 | O=c1c(-c2ccccc2)c1-c1ccccc1 | inactive | 
5 | O=C(N/N=C/c1ccccc1O)c1ccncc1 | inactive | 
6 | CC1=NC(C)OC1C (stereo not given) | inactive | 
7 | NC(=O)N1C(=O)C(C(=O)c2cc(Cl)cs2)c2cc(F)c(Cl)cc21 (stereo not given) | inactive | 
8 | CN1CCC(Nc2ncc3ncnc(Nc4ccc(F)c(Cl)c4)c3n2)CC1 | inactive | 
9 | O=C(Nc1cccc([N+](=O)[O-])c1)c1cc2ccccc2cc1O | inactive | 
10 | N#CSc1ccc(N)c([N+](=O)[O-])c1 | inactive | 
11 | C[C@H](CCC(=O)O)[C@H]1CC[C@H]2[C@@H]3CC[C@@H]4C[C@H](O)CC[C@]4(C)[C@H]3CC[C@]12C | inactive | 
12 | Cc1nc(-c2ccc3c(c2)CCN(CCC2CCC(NC(=O)/C=C/c4ccc(F)cc4)CC2)CC3)no1 (stereo not given) | inactive | 
13 | Oc1ccc2cc(SSc3ccc4cc(O)ccc4c3)ccc2c1 | inactive | 
14 | CC(C)c1ccc2c(c1)CC[C@H]1[C@](C)(CN)CCC[C@]21C | inactive | 
15 | c1cc(C(c2ccc(OCC3CO3)cc2)c2ccc(OCC3CO3)cc2)ccc1OCC1CO1 (stereo not given) | inactive | 
16 | Oc1cccc(-c2c3nc(c(-c4cccc(O)c4)c4ccc([nH]4)c(-c4cccc(O)c4)c4nc(c(-c5cccc(O)c5)c5ccc2[nH]5)CC4)C=C3)c1 | inactive | 
17 | CCCN(CCC)c1c([N+](=O)[O-])cc(C(F)(F)F)c(N)c1[N+](=O)[O-] | inactive | 
18 | CC(C)(C)C(=O)OCOC(=O)[C@@H]1N2C(=O)[C@@H](NC(=O)[C@H](N)c3ccccc3)[C@H]2SC1(C)C |  | -0.0041% [at 18.6 µM]
19 | Oc1c(Cl)cc(Cl)c2cccnc12 | inactive | 
20 | C[n+]1cc2c3c(ccc2c2ccc4cc5c(cc4c21)OCO5)OCO3 | inactive | 

Row | Structure (SMILES) | Potency | fluorescence, % of fluorescein control
21 | CC(C)n1nc(-c2cc3cc(O)ccc3[nH]2)c2c(N)ncnc21 | inactive | 
22 | CCCCCCCCn1sc(Cl)c(Cl)c1=O | inactive | 
23 | CC(=O)S[C@@H]1CC2=CC(=O)CC[C@]2(C)[C@H]2CC[C@@]3(C)[C@@H](CC[C@@]34CCC(=O)O4)[C@H]12 | inactive | 
24 | CCCCCCCCNC(C)C(O)c1ccc(SC(C)C)cc1 (stereo not given) | inactive | 
25 | CCC(C)Nc1ccc(NC(C)CC)cc1 (stereo not given) | inactive | 
26 | CC(C)(C)C(=O)OCOC(=O)C1N2C(=O)CC2S(=O)(=O)C1(C)C (stereo not given) | inactive | 
27 | C[n+]1ccn(Cc2ccccc2)c1 | inactive | 
28 | Oc1ccc(N=Nc2ccccc2)cc1 | inactive | 
29 | O=C(c1ccc(O)cc1O)c1ccc(O)cc1O | inactive | 
30 | OCCCCCCCCCCCCBr | inactive | 
31 | N=C1N=C(N)c2ccccc21 | inactive | 
32 | C=CC(=O)OCCn1c(=O)n(CCOC(=O)C=C)c(=O)n(CCOC(=O)C=C)c1=O | inactive | 
33 | CCOC(=O)O[C@H](C)OC(=O)c1ccc2c(c1)cc(C(=O)NC1CCN(C(C)C)CC1)n2Cc1cc(-c2ccc(Cl)s2)on1 | inactive | 
34 | NC(=NCCCCCCN=C(N)/N=C(\N)Nc1ccc(Cl)cc1)/N=C(\N)Nc1ccc(Cl)cc1 | inactive | 
35 | Cc1ccc2oc(CN(Cc3ccccc3)C(=O)Nc3c(F)cc(F)cc3F)c(-c3ccc(Cl)cc3)c2c1 | inactive | 
36 | O=S1(=O)CC(Cl)(Cl)C(Cl)(Cl)C1 | inactive | 
37 | CC(C)OC(=O)c1cc2c(OCC(O)CNC(C)(C)C)cccc2[nH]1 (stereo not given) | inactive | 
38 | N/C(=N\N=C\c1ccc(Cl)cc1)N/N=C/c1ccc(Cl)cc1 | inactive | 
39 | S=c1[nH]c2ccccc2s1 | inactive | 
40 | C[C@H]1[C@H]2CC[C@H]3[C@@H]4CC=C5C[C@@H](N(C)C)CC[C@]5(C)[C@H]4CC[C@]23CN1C | inactive | 
